PubChem BioAssay (EPA / NIEHS)
Active and inactive are the calls of the source. The calls were made as follows: active = hit-call score of the fitted dose curve at least 0.9, where 1 is the maximum; inactive = score below 0.9.

Tests used:
[1] = APR_HepG2_StressKinase_1hr: Apredica 1-hour HepG2 Assay for Stress Kinase (AID 2282906); settings: HepG2 stress kinase (phospho-c-Jun) imaging, actives raise or lower the signal
Procedure, shortened: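 High-content imaging of phospho-c-Jun immunostaining (with Hoechst nuclear identification) after a 1 h exposure of HepG2 cells to 10 concentrations from 0.39 to 200 uM, final DMSO 0.5%. Fitted bidirectionally against DMSO.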

[2] = APR_HepG2_NuclearSize_24hr: Apredica 24-hour HepG2 Assay for Nuclear Size (AID 2282907); settings: high-content imaging, actives raise or lower the signal
Procedure, shortened: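 Nuclear size from Hoechst 33342-stained, formaldehyde-fixed HepG2 nuclei imaged by high-content microscopy, after 24 h dosing at ten concentrations from 0.39 to 200 uM in 0.5% DMSO; gain or loss relative to DMSO baseline.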

[3] = APR_HepG2_CellLoss_24hr: Apredica 24-hour HepG2 Assay for Cell Loss (AID 2282908); settings: high-content imaging;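 as to AC50: fit in both directions so a hit may be cell loss or gain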
Procedure, shortened: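 Nuclei stained with Hoechst 33342 after formaldehyde fixation (3.7%) were imaged at 20x to count cells. Exposure lasted 24 hr, at ten concentrations from 0.39 to 200 uM in duplicate, with 0.5% v/v DMSO. Fit bidirectional, relative to DMSO.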

[4] = APR_HepG2_MicrotubuleCSK_24hr: Apredica 24-hour HepG2 Assay for Microtubule CSK Stabilty (AID 2282909); settings: HepG2 microtubule cytoskeleton imaging, actives raise or lower the signal
Procedure, shortened: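 Fixed HepG2 cells were stained for alpha-tubulin and imaged after 24 hr exposure to ten concentrations spanning 0.39–200 uM in 0.5% DMSO. Signal change was fitted in both directions relative to DMSO; taxol was the positive control.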

[5] = APR_HepG2_MitoticArrest_24hr: Apredica 24-hour HepG2 Assay for Mitotic Arrest (AID 2282910); settings: high-content imaging, actives raise or lower the signal
Procedure, shortened: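 Treatment lasted 24 hr in the human HepG2 line at 0.39–200 uM, solvent held at 0.5% DMSO. Fixed cells were stained with Hoechst 33342 and anti-phospho-histone H3, imaged at 20x, and analysed by gain- or loss-of-signal fitting against DMSO.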

[6] = APR_HepG2_MitoMembPot_24hr: Apredica 24-hour HepG2 Assay for Mitochondrial Membrane Potential (AID 2282911); settings: imaging, actives raise or lower the signal
Procedure, shortened: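 HepG2, 24 hr dosing, 10 concentrations 0.39–200 uM, 0.5% DMSO final. Live-cell MitoTracker Red CMXRos 250 nM 30 min, then 3.7% formaldehyde fix. HCS fluorescence imaging, 20x; bidirectional fit vs DMSO baseline.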

[7] = APR_HepG2_p53Act_24hr: Apredica 24-hour HepG2 Assay for p53 Activation (AID 2282913); settings: high-content imaging, actives raise or lower the signal;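 also: p53 protein immunofluorescence averaged per cell in HepG2 with Hoechst nuclei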
Procedure, shortened: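 Read-out: Cy5 immunofluorescence for p53 in fixed, permeabilized HepG2, imaged by HCS with Hoechst-defined nuclei. Dosing was 24 hr at 0.39–200 uM in 0.5% DMSO. Curves were fitted bidirectionally relative to DMSO.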

[8] = APR_HepG2_CellCycleArrest_72hr: Apredica 72-hour HepG2 Assay for Cell Cycle Arrest (AID 2282914); settings: high-content imaging, actives raise or lower the signal
Procedure, shortened: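 HepG2, 72 hr exposure, 10-point 0.39–200 uM, duplicate, 0.5% DMSO final. Fix 3.7% formaldehyde 30 min RT, Triton X-100 0.5%, Hoechst 33342 2 ug/mL. ArrayScan 20x, six fields/well; DNA content per nucleus; bidirectional fit vs DMSO.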

[9] = APR_HepG2_CellLoss_72hr: Apredica 72-hour HepG2 Assay for Cell Loss (AID 2282915); settings: high-content imaging
Procedure, shortened: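 HepG2 cells were exposed for 72 hr to compounds at 0.39–200 uM (ten concentrations, duplicate) in 0.5% v/v final DMSO. Nuclei were stained with Hoechst 33342 after 3.7% formaldehyde fixation, imaged at 20x, and counted; fits bidirectional versus DMSO.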

[10] = APR_HepG2_MitoMass_24hr: Apredica 24-hour HepG2 Assay for Mitochondrial Mass (AID 2282912); settings: high-content imaging, actives raise or lower the signal
Procedure, shortened: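 Endpoint is MitoTracker Red CMXRos (250 nM, 30 min, pre-fixation) intensity from 20x high-content imaging, nuclei located by Hoechst. Human HepG2 cells received ten concentrations from 0.39 to 200 uM in 0.5% DMSO for 24 hr, duplicate wells. Bidirectional fit relative to DMSO.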

Row | SMILES | outcome [1] | outcome [2] | outcome [3] | outcome [4] | outcome [5] | outcome [6] | outcome [7] | outcome [8] | outcome [9] | outcome [10] | AC50 [9] | AC50 [8] | AC50 [3] | AC50 [4] | AC50 [5] | AC50 [6]
1 | COP(=O)(NC(C)=O)SC (configuration not stated) | inactive | inactive | inactive | inactive | inactive | inactive | inactive | inactive | inactive |  |  |  |  |  |  | 
2 | CNC(=O)ON=C(SC)C(=O)N(C)C | inactive | inactive | inactive | inactive | inactive | inactive | inactive | inactive |  | inactive | 100 µM (active) |  |  |  |  | 
3 | C#CC(C)(C)NC(=O)c1cc(Cl)cc(Cl)c1 | inactive | inactive | inactive | inactive | inactive | inactive | inactive | inactive |  |  | 69.1 µM (active) |  |  |  |  | 
4 | CCCOc1nn(C(=O)NS(=O)(=O)c2ccccc2C(=O)OC)c(=O)n1C | inactive | inactive | inactive | inactive | inactive | inactive | inactive | inactive | inactive | inactive |  |  |  |  |  | 
5 | CCC(=NOC/C=C/Cl)C1=C(O)CC(C2CCOCC2)CC1=O (configuration not stated) | inactive | inactive | inactive | inactive | inactive | inactive | inactive | inactive | inactive | inactive |  |  |  |  |  | 
6 | C[Si](Cn1cncn1)(c1ccc(F)cc1)c1ccc(F)cc1 | inactive | inactive | inactive | inactive | inactive | inactive | inactive | inactive |  |  | 57.8 µM (active) |  |  |  |  | 
7 | CC(C1CC1)C(O)(Cn1cncn1)c1ccc(Cl)cc1 (configuration not stated) | inactive | inactive | inactive | inactive | inactive | inactive | inactive | inactive | inactive |  |  |  |  |  |  | 
8 | CCOP(=S)(Oc1cnc(C(C)(C)C)nc1)OC(C)C (configuration not stated) | inactive | inactive | inactive | inactive | inactive | inactive | inactive |  |  |  | 82.7 µM (active) | 113 µM (active) |  |  |  | 
9 | CNC(=O)ON=C(C)SC | inactive | inactive | inactive | inactive | inactive | inactive | inactive | inactive | inactive |  |  |  |  |  |  | 
10 | N#CSCSC#N | inactive | inactive |  | inactive | inactive | inactive | inactive | inactive | inactive | inactive |  |  | 13.6 µM (active) |  |  | 
11 | CC(Oc1cccc(Cl)c1)C(=O)O (configuration not stated) | inactive | inactive | inactive | inactive | inactive | inactive | inactive | inactive | inactive | inactive |  |  |  |  |  | 
12 | Cc1nn(-c2cc(NS(C)(=O)=O)c(Cl)cc2Cl)c(=O)n1C(F)F | inactive | inactive | inactive | inactive | inactive | inactive | inactive | inactive | inactive | inactive |  |  |  |  |  | 
13 | CCOP(=O)(NC(C)C)Oc1ccc(SC)c(C)c1 (configuration not stated) | inactive | inactive | inactive | inactive | inactive | inactive | inactive | inactive |  |  | 89.2 µM (active) |  |  |  |  | 
14 | CCC(=O)Nc1ccc(Cl)c(Cl)c1 |  | inactive | inactive | inactive | inactive | inactive | inactive | inactive | inactive | inactive |  |  |  |  |  | 
15 | CCc1cccc(CC)c1N(COC)C(=O)CCl | inactive | inactive |  |  |  | inactive |  | inactive |  |  | 17.2 µM (active) |  | 92.5 µM (active) | 55.7 µM (active) | 62.4 µM (active) | 
16 | CCOP(=S)(OCC)Oc1ccc([N+](=O)[O-])cc1 | inactive | inactive | inactive | inactive | inactive | inactive | inactive | inactive | inactive |  |  |  |  |  |  | 
17 | CCOP(=S)(OCC)OC(Cl)C(Cl)(Cl)Cl (configuration not stated) | inactive | inactive |  | inactive | inactive |  | inactive |  |  | inactive | 144 µM (active) | 165 µM (active) | 97.5 µM (active) |  |  | 151 µM (active)

Row | SMILES | outcome [1] | outcome [2] | outcome [3] | outcome [4] | outcome [5] | outcome [6] | outcome [7] | outcome [8] | outcome [9] | outcome [10] | AC50 [9] | AC50 [8] | AC50 [3] | AC50 [4] | AC50 [5] | AC50 [6]
18 | CCCCSP(=O)(SCCCC)SCCCC | inactive | inactive | inactive | inactive | inactive | inactive | inactive | inactive |  | inactive | 87.3 µM (active) |  |  |  |  | 
19 | CN(C)[C@@H]1C(=O)C(C(N)=O)=C(O)[C@@]2(O)C(=O)C3=C(O)c4c(O)cccc4[C@@](C)(O)[C@H]3[C@H](O)[C@@H]12 | inactive | inactive | inactive | inactive | inactive | inactive |  | inactive | inactive | inactive |  |  |  |  |  | 
20 | CSc1nc(NC(C)C)nc(NC(C)C)n1 |  | inactive | inactive | inactive | inactive | inactive | inactive | inactive | inactive | inactive |  |  |  |  |  | 
21 | CC(C)[C@H](C(=O)O[C@H](C#N)c1cccc(Oc2ccccc2)c1)c1ccc(Cl)cc1 | inactive | inactive | inactive | inactive | inactive | inactive | inactive | inactive | inactive |  |  |  |  |  |  | 
22 | FC(F)C(F)(F)OCC(Cn1cncn1)c1ccc(Cl)cc1Cl (configuration not stated) |  | inactive |  |  | inactive | inactive | inactive |  |  | inactive | 99.9 µM (active) | 75.8 µM (active) | 48.7 µM (active) | 103 µM (active) |  | 
23 | COP(=O)(OC)C(O)C(Cl)(Cl)Cl (configuration not stated) | inactive | inactive |  |  |  | inactive | inactive |  |  |  | 100 µM (active) | 184 µM (active) | 76.8 µM (active) | 97.7 µM (active) | 103 µM (active) | 
24 | CC1=NNC(=O)N(/N=C/c2cccnc2)C1 |  | inactive | inactive | inactive | inactive | inactive | inactive | inactive | inactive | inactive |  |  |  |  |  | 
25 | O=c1ccc(=O)[nH][nH]1 | inactive | inactive | inactive | inactive | inactive | inactive | inactive | inactive | inactive | inactive |  |  |  |  |  | 
26 | CCOC(=O)COc1cc(-c2nn(C)c(OC(F)F)c2Cl)c(F)cc1Cl | inactive | inactive | inactive | inactive | inactive | inactive | inactive | inactive | inactive | inactive |  |  |  |  |  | 
27 | CCOP(=O)(SC(C)CC)N1CCSC1=O (configuration not stated) | inactive | inactive | inactive | inactive | inactive | inactive |  | inactive | inactive | inactive |  |  |  |  |  | 
28 | Nc1c(Cl)cc([N+](=O)[O-])cc1Cl | inactive | inactive | inactive | inactive | inactive | inactive |  | inactive |  |  | 95.3 µM (active) |  |  |  |  | 
29 | COc1cc(OC)nc(Sc2cccc(Cl)c2C(=O)O)n1 | inactive | inactive | inactive | inactive | inactive | inactive | inactive | inactive | inactive |  |  |  |  |  |  | 
30 | CCOP(=S)(OCC)Oc1ccc2c(C)c(Cl)c(=O)oc2c1 | inactive | inactive | inactive | inactive |  | inactive | inactive | inactive |  | inactive | 49.1 µM (active) |  |  |  | 114 µM (active) | 
31 | C[N+]1(C)CCCCC1 | inactive | inactive | inactive | inactive | inactive | inactive | inactive | inactive | inactive |  |  |  |  |  |  | 
32 | CNC(=O)Oc1cccc2c1OC(C)(C)O2 | inactive | inactive |  | inactive | inactive | inactive | inactive | inactive |  | inactive | 86.6 µM (active) |  | 83.8 µM (active) |  |  | 
33 | CC(C)N(C(=O)SCC(Cl)=C(Cl)Cl)C(C)C | inactive | inactive |  | inactive | inactive | inactive | inactive | inactive |  |  | 110 µM (active) |  | 113 µM (active) |  |  | 
